Where “and” joins values, the source holds several entries; their conditions need not be identical. Equal entries are not always repeated. Records with an inconclusive call do not appear. Calls of active or inactive are those of the source. Unless noted, calls follow the shape of the dose curve; as a rule, active = well fitted curve in the direction sought with a large enough effect; inconclusive = small, poorly fitted or top-dose-only effect, or another doubt; inactive = no such curve, though single readings can be large; an effect the other way counts as inactive or inconclusive.

The nature of test [1]: qHTS to identify inhibitors of the type 1 interferon - major histocompatibility complex class I in skeletal muscle: primary screen against the NCATS Mechanism Interrogation Plate v5.0 (MIPE) Libary (AID 1347411). Also: nearly all actives have a fitted effect of over 65% in size. Also: potency is read from the fitted curve at half-maximal effect.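 As to activity change, negative = inhibition: plate controls were vehicle for no effect and reference inhibitor for full effect.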 A digest of the protocol: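 IFN-beta-driven (4 ng/ml) HLA-B-HiBit expression in CRISPR-tagged C25cl48 myoblasts; compounds 11-pt, 1:3, max 46 uM, 24 hr exposure; lytic NanoLuc complementation luminescence.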
In general terms: In qHTS, concentration-response curves come from the screen itself.

For test [2], the target named is Calcium and integrin-binding protein 1 (Homo sapiens) (UniProt Q99828). The experiment in a line: Primary qHTS for Identification of Calcium Integrin Binding Protein 1 (CIB1) Competitor (AID 1508620).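 Also: GST tagged CIB1 binding a fluorescein labelled alphaIIb integrin peptide tracer; top concentration of the series differs between compounds; % is scaled to controls: 0 for no effect and ±100 for the full control effect.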 A digest of the protocol:
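Fluorescence polarization competition: CIB1-GST (1 uM final) preincubated with compound 15 min at room temperature, then FITC-labeled alphaIIb peptide (100 nM final) added for another 15 min. Polarization read at Ex 480/Em 540.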

Test [3] can be described thus: Primary qHTS for small molecule stabilizers of the endoplasmic reticulum resident proteome: Secreted ER Calcium Modulated Protein (SERCaMP) assay (AID 1508630). Also: % is scaled to controls: 0 for no effect and ±100 for the full control effect. The method in brief: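 The SH-SY5Y reporter protocol was run at 3 concentrations up to 38.3 uM (primary) or 11 concentrations (follow-up): 16 h compound, 100 nM thapsigargin for 4 h, then extracellular luciferase luminescence.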

Test [4] has as its target Cytochrome P450 2D6 (Homo sapiens) (UniProt P10635). The experiment in a line: Cytochrome P450 family 2 subfamily D member 6 (CYP2D6) small molecule antagonists: luciferase biochemical (cell-free) qHTS assay (AID 1645840; active = well fitted curve in the direction sought with a large enough effect in the repeat runs; an effect the other way counts as inactive or inconclusive; also: nearly all actives have a fitted effect of over 55% in size; also: potency is read from the fitted curve at half-maximal effect; as to activity change, negative = inhibition: % is scaled to controls: 0 for no effect and ±100 for the full control effect). A digest of the protocol: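 P450-Glo CYP2D6 system: proluciferin substrate converted by enzyme to luciferin, read by luminescence proportional to activity. Enzyme-substrate mix with compound 10 min at room temperature, then NADPH regeneration 1 h before detection reagent.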

Test [5] concerns the target Cytochrome P450 2C9 (Homo sapiens) (UniProt P11712). Put plainly: Cytochrome P450 family 2 subfamily C member 9 (CYP2C9) small molecule antagonists: luciferase biochemical (cell-free) qHTS assay (AID 1645842; active = well fitted curve in the direction sought with a large enough effect in the repeat runs; an effect the other way counts as inactive or inconclusive; also: nearly all actives have a fitted effect of over 55% in size; also: potency is read from the fitted curve at half-maximal effect). The method in brief: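 P450-Glo CYP2C9 system: proluciferin substrate with enzyme in mix containing 0.4% BSA, 10 min at room temperature, then NADPH regeneration solution added and incubated 1 h at 37C. Detection reagent stopped reaction; luminescence read after 20 min as RLU.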

The nature of test [6]: Primary qHTS for inhibitors of nuclear receptor binding SET domain protein 2 (NSD2) in an isogenic RCH-ACV NSD2 p.E1099K mutant (9B) (AID 1645876). Also: nearly all actives have a fitted effect of over 70% in size. Also: potency is read from the fitted curve at half-maximal effect.
Test [7] can be described thus: Primary qHTS for inhibitors of nuclear receptor binding SET domain protein 2 (NSD2) in an RCH-ACV wild type WT cells (2C) (AID 1645877). Also: nearly all actives have a fitted effect of over 70% in size. Also: potency is read from the fitted curve at half-maximal effect.
Test [8] can be described thus: qHTS to identify inhibitors of the type 1 interferon - major histocompatibility complex class I in skeletal muscle: primary screen against the NCATS Pharmaceutical Collection (AID 1347407).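 Also: luminescence of HiBiT knocked into endogenous HLA-B as interferon-induced MHC class I level; % is scaled to controls: 0 for no effect and ±100 for the full control effect.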 The method in brief:
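Luminescence from HiBiT-tagged endogenous HLA-B*08:01 served as the read-out of IFN-beta-induced MHC class I in CRISPR-engineered C25cl48 myoblasts. Cells received 4 ng/ml IFN-beta plus compound (high final 46 uM, […]) for 24 h.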

The target of test [9] is Protein phosphatase 1D (Homo sapiens) (UniProt O15297). Put plainly: RapidFire Mass Spectrometry qHTS Assay for Modulators of WT P53-Induced Phosphatase 1 (WIP1) (AID 1347424).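 Also: amount of dephosphorylated VEPPL-S-QETFS peptide product formed by WIP1; potency is read from the fitted curve at half-maximal effect.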 The method in brief:
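Mass-spectrometric measurement of dephosphorylated peptide after a 5 min room-temperature reaction of 10 nM WIP1 with 2 uM phosphopeptide, following 1 h compound preincubation in 30 mM MgCl2 buffer.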

For test [10], the target named is Catechol O-methyltransferase (Homo sapiens) (UniProt P21964). The experiment in a line: Confirmatory Screen for Target Class Profiling of Small Molecule Inhibitors of Methyltransferases (AID 1745852). The note with it: MTase-Glo luminescence, SAH detection, recombinant enzyme; measured here: COMT max response; stronger effect = lower value.
Catechol O-methyltransferase (Homo sapiens), sequence (P21964 whole entry, looked up): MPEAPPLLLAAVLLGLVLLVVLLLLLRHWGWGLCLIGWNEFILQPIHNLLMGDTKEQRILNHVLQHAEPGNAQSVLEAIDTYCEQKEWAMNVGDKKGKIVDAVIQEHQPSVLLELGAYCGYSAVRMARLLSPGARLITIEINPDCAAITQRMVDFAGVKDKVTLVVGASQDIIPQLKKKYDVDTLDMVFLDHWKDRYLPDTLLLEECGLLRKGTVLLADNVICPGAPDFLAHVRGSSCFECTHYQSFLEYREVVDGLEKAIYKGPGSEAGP
In test [11] the target is Guanidinoacetate N-methyltransferase (Homo sapiens) (UniProt Q14353). The test is described as above. As to conditions: activity change, negative = inhibition: at 57.3 µM (top of the series).
Test [12] concerns the target Nicotinamide N-methyltransferase (Homo sapiens) (UniProt P40261). Described as above. The note with it: MTase-Glo luminescence, SAH detection, recombinant enzyme; measured here: NNMT max response; stronger effect = lower value.
For test [13], the target named is Cytochrome P450 3A4 (Homo sapiens) (UniProt P08684). Put plainly: Cytochrome P450 family 3 subfamily A member 4 (CYP3A4) small molecule antagonists: luciferase qHTS assay (AID 1645841; active = well fitted curve in the direction sought with a large enough effect in the repeat runs; an effect the other way counts as inactive or inconclusive; also: potency is read from the fitted curve at half-maximal effect; nearly all actives have a fitted effect of over 45% in size). A digest of the protocol: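 P450-Glo CYP3A4 enzyme with proluciferin substrate was preincubated with DMSO-dissolved compounds for 10 min at room temperature. NADPH regeneration solution started a 1 h reaction. Detection reagent stopped it, and luminescence was read after 20 min.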
Cytochrome P450 3A4 (Homo sapiens), sequence (P08684 whole entry, looked up): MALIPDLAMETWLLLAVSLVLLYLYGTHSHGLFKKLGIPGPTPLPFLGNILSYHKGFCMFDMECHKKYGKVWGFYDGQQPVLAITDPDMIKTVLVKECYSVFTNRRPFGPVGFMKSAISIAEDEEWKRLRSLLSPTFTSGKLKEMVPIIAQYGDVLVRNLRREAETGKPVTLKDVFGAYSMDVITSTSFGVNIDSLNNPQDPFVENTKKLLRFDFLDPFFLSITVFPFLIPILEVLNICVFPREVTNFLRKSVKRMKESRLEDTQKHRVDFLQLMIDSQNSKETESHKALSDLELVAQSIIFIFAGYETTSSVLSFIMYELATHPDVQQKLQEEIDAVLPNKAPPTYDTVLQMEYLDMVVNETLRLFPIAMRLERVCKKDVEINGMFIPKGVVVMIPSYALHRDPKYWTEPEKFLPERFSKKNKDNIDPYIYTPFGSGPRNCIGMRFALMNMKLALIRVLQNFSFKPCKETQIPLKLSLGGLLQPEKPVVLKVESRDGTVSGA

Cytochrome P450 2C9 (Homo sapiens), sequence (P11712 whole entry, looked up): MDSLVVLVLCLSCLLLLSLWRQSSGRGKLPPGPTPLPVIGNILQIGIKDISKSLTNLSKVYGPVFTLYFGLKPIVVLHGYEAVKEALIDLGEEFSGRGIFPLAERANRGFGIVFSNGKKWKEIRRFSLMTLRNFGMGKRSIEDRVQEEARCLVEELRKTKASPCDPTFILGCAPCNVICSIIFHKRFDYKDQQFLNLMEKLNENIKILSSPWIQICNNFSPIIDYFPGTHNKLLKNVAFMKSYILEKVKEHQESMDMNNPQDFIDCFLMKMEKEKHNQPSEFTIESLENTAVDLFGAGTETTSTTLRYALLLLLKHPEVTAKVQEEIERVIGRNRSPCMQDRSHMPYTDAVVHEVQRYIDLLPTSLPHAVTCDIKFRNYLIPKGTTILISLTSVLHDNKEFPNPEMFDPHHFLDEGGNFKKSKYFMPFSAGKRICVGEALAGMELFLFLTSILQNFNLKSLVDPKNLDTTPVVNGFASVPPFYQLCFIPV
Cytochrome P450 2D6 (Homo sapiens), sequence (P10635 whole entry, looked up): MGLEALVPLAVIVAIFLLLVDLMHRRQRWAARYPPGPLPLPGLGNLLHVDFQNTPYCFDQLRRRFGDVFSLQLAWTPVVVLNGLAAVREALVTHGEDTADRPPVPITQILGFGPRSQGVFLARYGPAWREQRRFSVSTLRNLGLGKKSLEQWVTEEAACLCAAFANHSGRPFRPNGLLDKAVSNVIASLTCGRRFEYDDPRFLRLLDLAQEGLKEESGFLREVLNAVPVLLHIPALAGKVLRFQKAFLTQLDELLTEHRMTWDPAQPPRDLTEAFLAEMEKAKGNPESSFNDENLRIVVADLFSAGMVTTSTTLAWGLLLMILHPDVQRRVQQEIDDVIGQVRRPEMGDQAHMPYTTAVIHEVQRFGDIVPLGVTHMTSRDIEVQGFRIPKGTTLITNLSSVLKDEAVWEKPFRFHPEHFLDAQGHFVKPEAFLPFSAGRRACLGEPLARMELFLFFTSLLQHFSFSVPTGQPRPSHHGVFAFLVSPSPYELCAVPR
Calcium and integrin-binding protein 1 (Homo sapiens), sequence (Q99828 whole entry, looked up): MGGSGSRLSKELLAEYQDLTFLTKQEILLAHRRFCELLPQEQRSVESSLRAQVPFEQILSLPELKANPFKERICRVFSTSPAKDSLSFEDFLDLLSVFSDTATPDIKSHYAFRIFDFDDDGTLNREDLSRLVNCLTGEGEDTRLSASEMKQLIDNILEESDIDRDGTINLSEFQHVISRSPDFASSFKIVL
Nicotinamide N-methyltransferase (Homo sapiens), sequence (P40261 whole entry, looked up): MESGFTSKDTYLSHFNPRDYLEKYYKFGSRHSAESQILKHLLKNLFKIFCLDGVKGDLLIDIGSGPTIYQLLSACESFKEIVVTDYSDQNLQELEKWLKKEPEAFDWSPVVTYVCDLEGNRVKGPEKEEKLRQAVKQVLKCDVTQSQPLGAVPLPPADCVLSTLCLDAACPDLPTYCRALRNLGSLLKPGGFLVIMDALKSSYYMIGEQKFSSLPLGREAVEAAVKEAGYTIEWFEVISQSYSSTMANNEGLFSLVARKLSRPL
Protein phosphatase 1D (Homo sapiens), sequence (O15297 whole entry, looked up): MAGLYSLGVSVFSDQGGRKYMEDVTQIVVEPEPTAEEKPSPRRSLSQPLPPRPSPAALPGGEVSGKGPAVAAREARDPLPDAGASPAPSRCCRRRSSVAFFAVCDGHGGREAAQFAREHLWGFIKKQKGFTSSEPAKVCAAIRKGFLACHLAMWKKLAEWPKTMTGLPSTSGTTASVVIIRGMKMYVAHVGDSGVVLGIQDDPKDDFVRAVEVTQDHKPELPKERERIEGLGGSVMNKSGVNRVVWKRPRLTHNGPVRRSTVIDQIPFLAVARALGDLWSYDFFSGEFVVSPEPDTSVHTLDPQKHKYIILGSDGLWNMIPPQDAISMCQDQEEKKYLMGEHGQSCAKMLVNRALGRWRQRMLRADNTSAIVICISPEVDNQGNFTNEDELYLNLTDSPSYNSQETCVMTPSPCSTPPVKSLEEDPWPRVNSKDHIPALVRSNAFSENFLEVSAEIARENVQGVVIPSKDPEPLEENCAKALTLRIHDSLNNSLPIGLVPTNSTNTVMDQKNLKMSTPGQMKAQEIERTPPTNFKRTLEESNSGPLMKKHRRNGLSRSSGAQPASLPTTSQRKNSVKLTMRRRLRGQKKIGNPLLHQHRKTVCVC

With `CCCc1nc(C(C)(C)O)c(C(=O)O)n1Cc1ccc(-c2ccccc2-c2nn[nH]n2)cc1`, the Potency entry in [1], in test [2], in test [4], in [5], in [6] and in [7] was “inactive” each time. For the same molecule, the outcome in test [3] is “inactive”.
As to `COc1ccc(S(=O)(=O)Nc2cc(-c3c(O)ccc4ccccc34)c(O)c3ccccc23)cc1`, the Potency in test [1] was 16.5 µM (active). Further, the Potency entry in test [2] was “inactive”. The outcome in test [3] was “inactive”.
For the molecule `CN(CC(=O)N(Cc1ccc(C2CCCCC2)cc1)c1ccc(C(=O)O)c(O)c1)S(=O)(=O)c1c(F)c(F)c(F)c(F)c1F`, the Potency result in test [1] and in test [2] was “inactive” throughout. Moreover, the outcome in test [3] is “inactive”.
Consider `Cc1ncc(-c2ccnc(Nc3ccc(S(C)(=O)=O)cc3)n2)n1C(C)C`, for which the Potency was 1.17 µM (active) in test [1]; 3.79 µM (active) in [5]; 1.45 µM (active) and 742 nM (active) in test [6]; 916 nM (active) and 525 nM (active) in [7]. For the same molecule, the Potency entry in test [2] and in test [4] was “inactive” each time. Also, the outcome in test [3] was “inactive”.
On to `Oc1cc(-c2nc(-c3ccccc3)[nH]c2-c2ccncc2)ccc1Cl`, for which the Potency in [1] is 16.5 µM (active); in test [4], 0.756 µM (active); in test [5] it was 1.69 µM (active); in test [6] it was 11.8 µM (active) and 18.3 µM (active); in test [7], 13.2 µM (active) and 16.4 µM (active). Moreover, the Potency entry in test [2] was “inactive”. Further, the outcome in test [3] is “inactive”.
As to `Cc1ccc(-n2[nH]c(C)c(N=Nc3cccc(-c4cccc(C(=O)O)c4)c3O)c2=O)cc1C`, the outcome in [8] was “inactive”. The Potency result in test [1] and in [5] was “inactive” in each case. In addition, the Potency in test [9] is 12.6 µM (active); in test [4] it was 4.9 µM (active) and 7.56 µM (active).
With `C#CCC(Cc1cnc2nc(N)nc(N)c2n1)c1ccc(C(=O)N[C@@H](CCC(=O)O)C(=O)O)cc1` (stereo partly specified), the Potency result in test [1], in [2], in test [4] and in test [5] was “inactive” in each case. Moreover, the outcome in [3] is “inactive”. Moreover, the figures for the Potency in test [6] and in test [7] were 4.7 nM (active) and 5.3 nM (active), respectively.
Consider `CCOc1cc2c(c(F)c1OCC)C(=N)N(CC(=O)c1cc(N3CCOCC3)c(OC)c(C(C)(C)C)c1)C2`, for which the Potency is 14.7 µM (active) in test [1]; 5.35 µM (active) in [4]; 6.01 µM (active) in test [5]; 23000 nM (active) in test [6]; 16300 nM (active) in test [7]. Besides, the Potency result in [2] was “inactive”. Also, in [3], the outcome was “inactive”.
Turning to `Cc1cc(O)c2c(c1)C(=O)c1cccc(O)c1C2=O`, the Potency entry in test [1], in [2], in test [4], in test [5], in test [6] and in [7] was “inactive” each time. In addition, in test [3], the outcome was “inactive”.
On to `N#Cc1c(C2CCNCC2)cc(-c2c(O)cccc2OCC2CC2)nc1N`, for which the Potency in [1] is 8.29 µM (active); in test [4] it was 0.674 µM (active); in test [5] it was 8.49 µM (active); in [6] it was 11800 nM (active); in test [7], 9340 nM (active). The Potency result in [2] is “inactive”. Moreover, the outcome in [3] was “inactive”. The activity is -9.7% in test [10] and -55.9% in [12]. In addition, the activity change, negative = inhibition in [11] is 0.393%.
In the case of `CC(C)Oc1ccc(C(=O)N[C@H](CNC(=O)CN(C)C)Cc2ccc(-c3cn4cccc([C@H](C)O)c4n3)cc2)cc1Cl`, the Potency result in test [1] and in test [2] was “inactive” throughout. For the same molecule, the outcome in test [3] was “inactive”. The Potency was 5.35 µM (active) in test [4], 10.7 µM (active) in test [5], 59 nM (active) in [6] and 59 nM (active) in test [7].
As for `Cc1cnc(Nc2ccc(CN3CCOCC3)cc2)nc1Nc1cccc(S(=O)(=O)NC(C)(C)C)c1`, the Potency in [1] was 2.94 µM (active); in test [4] it was 9.52 µM (active); in test [5], 1.34 µM (active); in [6] it was 1.18 µM (active) and 578 nM (active); in test [7], 1.05 µM (active) and 515 nM (active). In test [2], the Potency result was “inactive”. The outcome in [3] is “inactive”. Further, the values for the activity in test [10] and in test [12] were -0.0774% and -43.5%, respectively. The activity change, negative = inhibition in [11] was found to be 0.454%.
Turning to `COC[C@H](NC(=O)c1cnc(C)s1)C(=O)N[C@@H](COC)C(=O)N[C@@H](Cc1ccccc1)C(=O)[C@@]1(C)CO1`, the Potency in test [1] was 0.0523 µM (active); in test [13], 10.7 µM (active); in test [6], 132 nM (active); in test [7], 83.3 nM (active). Besides, the Potency result in test [2], in test [4] and in [5] was “inactive” throughout. In addition, in test [3], the outcome was “inactive”.
Take `Nc1ccn(C[C@@H](CO)OCP(=O)(O)O)c(=O)n1`: the activity change, negative = inhibition in test [1] was -9.6% [at 8.44 µM] (inactive). For the same molecule, the Potency result in [2] is “inactive”.
Turning to `OCCNC1CCCc2c1[nH]c1ccc(-c3ccccc3)cc21` (stereo unspecified), the Potency in [1] is 20.8 µM (active); in [4], 15.1 µM (active); in [5] it was 26.8 µM (active); in test [6] it was 11800 nM (active); in test [7], 11800 nM (active). In [2], the Potency entry is “inactive”. Moreover, the outcome in [3] was “inactive”.
As for `Nc1nc2c(c(=O)[nH]1)N(C=O)[C@H](CNc1ccc(C(=O)N[C@@H](CCC(=O)O)C(=O)O)cc1)CN2`, the Potency result in test [1], in test [2] and in [6] was “inactive” in each case. In test [3], the outcome is “inactive”.
Take `O=C(CN1C(=O)C2(CCCC2)NC[C@H]1c1cc(F)cc(F)c1)Nc1ccc2c(c1)C[C@@]1(C2)C(=O)Nc2ncccc21`: the Potency result in test [1], in test [2], in test [6] and in test [7] was “inactive” throughout. Besides, the outcome in test [3] was “inactive”.
Turning to `CC(=O)OC[C@@H]1O[C@@H](n2ccc(=O)[nH]c2=O)[C@H](OC(C)=O)[C@H]1OC(C)=O`, the Potency result in test [1], in test [2], in [6] and in [7] was “inactive” in each case. In addition, the outcome in test [3] is “inactive”.
In the case of `COc1cc(C[C@@H](CO)[C@H](CO)Cc2ccc(O)c(OC)c2)ccc1O`, the Potency result in test [1], in test [2], in [6] and in [7] was “inactive” throughout. Also, the outcome in [3] is “inactive”.
On to `CCCCOc1ccc(C(=O)Nc2ccc(F)cc2F)cc1`, for which the Potency entry in test [1], in [2], in [6] and in test [7] was “inactive” each time. Further, in test [3], the outcome is “inactive”. Further, the Potency in test [5] was 7.56 µM (active).
On to `COc1ccc(C[C@@H](C)[C@@H](C)Cc2ccc(OC)c(OC)c2)cc1OC`, for which the Potency result in test [1] and in test [2] was “inactive” throughout. Further, in test [3], the outcome was “inactive”. The Potency in [5] was 3.01 µM (active).

Source of the values: PubChem BioAssay (NCATS).
